A selection: hits, their analogues and other compounds. The true share with any hit is near 2.3%.
GLS inh: qHTS for Inhibitors of Glutaminase (GLS). Glutaminase kidney isoform, mitochondrial (Homo sapiens), O94925. GLS enzymatic activity, qHTS titration. Potency, µM (series often up to 45.5 µM), without a hit: top-dose activity change, negative = inhibition, usual class: inhibitors. hit rate 0.21% among 410,000; note: % is set by controls: 0 for no effect and ±100 for the full control effect
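Glutamate formation by hKGA was monitored fluorometrically using coupled glutamate oxidase, HRP and Amplex Red. Substrate was added as 1 mM L-glutamine solution; incubation was 30 min at RT after an initial read.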
Glioma ERSR ind: qHTS for Inducers of the Endoplasmic Reticulum Stress Response (ERSR) in Human Glioma: qHTS. U87-MG GRP78 promoter luciferase reporter, 16 h. Potency, µM, for the others: at the top dose activation, hits mostly activators. hit rate 0.02% among 420,000. AID 602332, 2012; note: series mostly up to about 76 µM; % of control where 0% means no effect; nearly all actives have a fitted effect of over 35% in size
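Stably transfected U87-MG glioma cells carrying a GRP78-based luciferase sensor; 16 h compound incubation. Luminescence end-point read 10 min after Bright-Glo addition at room temperature.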
PTHR1 ag: qHTS for PTHR1 Agonists: Primary Screen. Parathyroid hormone/parathyroid hormone-related peptide receptor (Homo sapiens), Q03431. HEK293 GP2 PTHR1 cells, GloSensor cAMP luminescence, 1 h. Potency, µM (doses to about 115 µM), without a hit: top-dose activation, usual class: activators. hit rate 0.075% among 410,000; note: nearly all actives have a fitted effect of over 55% in size
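HEK-293-derived GP2 cells expressing PTHR1 and a GloSensor cAMP reporter, 3,000/well, plated overnight, given luciferin plus IBMX (each 0.5 mM as added) for 1 h at 37 °C, then compound for 1 h at 37 °C. Luminescence was read after 15 min at room temperature.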
GLP-1R agonist: qHTS of GLP-1 Receptor Agonists | Glucagon-like peptide 1 receptor (Homo sapiens), P43220 | HEK293 GLP-1R CRE-luciferase, luminescence, 4-6 h; cells express a hypersensitive GLP-1R form | Potency, µM (titrated, usually from 45.6 µM), without a hit: at the highest dose activation, actives largely listed as activators | hit rate 0.007% among 380,000 | AID 624172, 2012; note: % of control where 0% means no effect
Target sequence (P43220 whole entry, looked up): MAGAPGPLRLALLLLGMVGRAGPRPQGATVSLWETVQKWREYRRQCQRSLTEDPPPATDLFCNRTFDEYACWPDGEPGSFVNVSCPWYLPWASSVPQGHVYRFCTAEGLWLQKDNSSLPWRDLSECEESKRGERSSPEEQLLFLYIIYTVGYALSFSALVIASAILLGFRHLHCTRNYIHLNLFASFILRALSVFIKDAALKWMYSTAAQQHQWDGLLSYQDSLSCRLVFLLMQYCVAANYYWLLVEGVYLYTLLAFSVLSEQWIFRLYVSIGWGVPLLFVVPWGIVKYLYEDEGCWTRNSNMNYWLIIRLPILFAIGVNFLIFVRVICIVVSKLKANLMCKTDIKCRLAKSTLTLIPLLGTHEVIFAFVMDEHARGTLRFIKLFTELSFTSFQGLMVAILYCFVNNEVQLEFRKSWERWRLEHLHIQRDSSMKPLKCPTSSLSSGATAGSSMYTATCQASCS
GLP1R inv ag: qHTS of GLP-1 Receptor Inverse Agonists (Inhibition Mode). hit rate 1.6% among 410,000. HEK293 GLP-1R CRE-luciferase, luminescence, 24 h; GLP-1R form is constitutively active. Potency, µM (titrated, usually from 38.3 µM), without a hit: at the highest dose activity change, negative = inhibition, usual class: inhibitors. Glucagon-like peptide 1 receptor (Homo sapiens), P43220; note: % is set by controls: 0 for no effect and ±100 for the full control effect; nearly all actives have a fitted effect of over 55% in size
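Luminescence readout: a drop in cAMP-driven luciferase signal flags inverse agonism at a constitutively active GLP-1R stably expressed in HEK293. Compound exposure lasted 24 hr at 37 deg C, 5% CO2.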
12-LOX inh: Primary qHTS assay for inhibitors of human arachidonate 12S-lipoxygenase (ALOX12): Round 2. Polyunsaturated fatty acid lipoxygenase ALOX12 (Homo sapiens), P18054. purified 12hLO, xylenol orange hydroperoxide absorbance. Potency, µM (highest dose often 108 µM), for inactives: top-dose activity change, negative = inhibition, most hits filed as inhibitors. hit rate 1.1% among 580,000. AID 1671190, 2021; note: % is set by controls: 0 for no effect and ±100 for the full control effect
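Hydroperoxide product was detected by ferrous iron/xylenol orange as the 573 to 405 nm absorbance ratio. Arachidonic acid at 40 uM (final) was turned over for 30 min at room temperature by 150 nM human 12hLO, pH 7.0 Hepes buffer, after 15 min compound preincubation.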
An asterisk follows results filed as active; [ ] = another dose, or the depositor's remark. Calls come from the whole dose curve; as a rule, active = well fitted curve in the direction sought with a large enough effect; inconclusive = small, poorly fitted or top-dose-only effect, or another doubt; inactive = no such curve, though single readings can be large; an effect the other way counts as inactive or inconclusive. Potency is the fitted concentration of half-maximal effect.

`COC(=O)C(=O)CC(=O)c1ccc(C)s1` gave 12-LOX inh -65%.
`Cc1ccc(NC2(c3nnnn3-c3ccc(C)cc3)CCCC2)cc1` gave 12-LOX inh -6%.
Cc1cccc(COC[C@H](Cc2ccccc2)N2CCN(C(=O)c3cc(Cl)cc(Cl)c3)CCC2=O)c1 was read as GLS inh 0%, PTHR1 ag -33%, GLP-1R agonist -2%, GLP1R inv ag 11µM* and 12-LOX inh -30%.
For C=CCn1c(C)cc(C(=O)Cn2c(=O)c3c(ncn3CC)n(Cc3ccccc3)c2=O)c1C the results were 12-LOX inh -4%.
`Cc1ccc2cc(C3C(C#N)=C(N)Oc4c3ccc3cccnc43)c(=O)[nH]c2c1` (configuration not stated) gave GLS inh -5%, Glioma ERSR ind 9%, PTHR1 ag -32%, GLP-1R agonist 19%, GLP1R inv ag -30% and 12-LOX inh 25µM*.
COc1ccccc1N1CCN(C(=O)c2cc(-c3ccccc3)nc3c2cnn3C(C)C)CC1 was read as GLS inh -5%, Glioma ERSR ind -6%, PTHR1 ag -25%, GLP-1R agonist 0%, GLP1R inv ag 11µM* and 12-LOX inh -13%.
`COc1cccc(/C=N/n2c(-c3n[nH]c4c3CCC4)n[nH]c2=S)c1O` gave GLS inh -1%, Glioma ERSR ind -4%, PTHR1 ag inactive, GLP-1R agonist -4%, GLP1R inv ag 3% and 12-LOX inh 40µM*.
Nc1nc(-c2cccc(Br)c2)cs1 was read as GLS inh 22%, Glioma ERSR ind 6%, PTHR1 ag 5.6µM*, GLP-1R agonist -4%, GLP1R inv ag 3% and 12-LOX inh inconclusive.
`CC1(C)Cc2c(C#N)c(SCCO)nc(N3CCOCC3)c2CO1` gave GLS inh -5%, Glioma ERSR ind -4%, PTHR1 ag -18%, GLP-1R agonist 15%, GLP1R inv ag 17% and 12-LOX inh 0%.
Screening CN(C)CCCN1C(=O)CSC1c1ccc(Br)cc1 (configuration not stated) returned 12-LOX inh -6%.
Cc1oc(-c2ccccc2)nc1C12CC3CC(CC(C3)C1)C2 was read as 12-LOX inh -19%.
S=C1NC[C@H](Cc2ccccc2)N1CCCCC1CCCCC1 was read as GLS inh 4%, Glioma ERSR ind 5%, PTHR1 ag -49%, GLP-1R agonist 14%, GLP1R inv ag inconclusive and 12-LOX inh 35µM*.
For C/C(=N\N=C1\NC(=O)C(CC(=O)Nc2ccc(C)c(Cl)c2)S1)C(C)(C)C (configuration not stated) the results were GLS inh 13%, Glioma ERSR ind -5%, PTHR1 ag -3%, GLP-1R agonist 9%, GLP1R inv ag 11µM* and 12-LOX inh -15%.
Screening O=C(O)c1cc(O)c2c(c1)[C@@H]([C@H]1c3cc(C(=O)O)cc(O)c3C(=O)c3c(O[C@@H]4O[C@H](CO)[C@@H](O)[C@H](O)[C@H]4O)cccc31)c1cccc(OC3O[C@H](CO)[C@@H](O)[C@H](O)[C@H]3O)c1C2=O (some centres not stated) returned GLS inh inconclusive, Glioma ERSR ind -5%, PTHR1 ag -23%, GLP-1R agonist -12%, GLP1R inv ag -15% and 12-LOX inh 50µM*.
Screening Cc1ccc(N(Cc2cccs2)C(=O)c2ccccc2Cl)cc1 returned GLS inh 0%, Glioma ERSR ind 0%, PTHR1 ag -24%, GLP1R inv ag inconclusive and 12-LOX inh -1%.
COc1ccccc1OC(C)C(=O)c1ccc(Cl)cc1 (configuration not stated) was read as 12-LOX inh -1%.
`CCc1ccc(N(C(=O)c2ccoc2C)C(C(=O)NC2CCCC2)c2ccc(OC)cc2)cc1` (configuration not stated) gave GLS inh 18%, Glioma ERSR ind -2%, PTHR1 ag inactive, GLP-1R agonist -4%, GLP1R inv ag 10µM* and 12-LOX inh -24%.
For CCCN(CC(=O)Nc1ccc(-c2ccccc2)cc1)Cc1nnc(-c2ccco2)o1 the results were 12-LOX inh 29%.
`COc1cc2c(cc1OC)-c1cc(Nc3ccccc3Br)nc(=O)n1CC2` gave GLS inh -8%, Glioma ERSR ind -9%, PTHR1 ag -6%, GLP-1R agonist 8.9µM*, GLP1R inv ag 131% and 12-LOX inh inconclusive.
c1ccc(CN2CCN(CCOCCOc3ccc4c(c3)CCC4)CC2)cc1 was read as GLS inh -5%, Glioma ERSR ind -3%, PTHR1 ag -81%, GLP-1R agonist -1%, GLP1R inv ag -30%[7.66 µM] and 12-LOX inh 50µM*.
`O=C(COc1ccc2ccccc2c1Br)N1CCCCC1` gave GLS inh 1%, Glioma ERSR ind 4%, PTHR1 ag -14%, GLP-1R agonist 9% and GLP1R inv ag 10µM*.
Screening COc1ccc(-c2cn[nH]c2-c2ccc(OCc3ccccc3)cc2O)cc1 returned GLS inh 11%, Glioma ERSR ind -15%, PTHR1 ag -14%, GLP-1R agonist 2%, GLP1R inv ag 3.5µM* and 12-LOX inh inconclusive.
Screening CC(=O)N/C(=C/c1cccnc1)C(=O)O returned 12-LOX inh 2%.
Screening CCCn1nnnc1CN1CCC(C(=O)c2ccc3c(c2)OCCO3)CC1 returned 12-LOX inh 0%.
Screening C/C(=N/Nc1ccc(C(=O)O)cc1)c1ccc2c(c1)Nc1ccccc1S2 returned GLS inh 12%, Glioma ERSR ind 3%, PTHR1 ag -46%, GLP-1R agonist 8%, GLP1R inv ag inconclusive and 12-LOX inh 28µM*.
Screening O=C1CO[C@H]2CN(c3ncccn3)C[C@H]2N1CC1CCCCC1 returned 12-LOX inh 28µM*.
`CCN(CC)S(=O)(=O)c1cccc(-c2n[nH]c(=S)n2CC(C)C)c1` gave GLS inh 88%, Glioma ERSR ind -6%, PTHR1 ag 29%, GLP-1R agonist 2%, GLP1R inv ag -1% and 12-LOX inh 32µM*.

From PubChem
